Screening results from PubChem.
Vif imaging: blocks HIV Vif function; 0.35% of 340,000 active; AID 602346; inhibition, % at 7.49 µM; HEK293T cells, Vif self-association by quenched fluorescence, imaging, 24 h; in the data active = inhibition above about 50%, passing the limit was not always enough
FGF22 binding: FGF22 (human) thermal shift binding; 1.5% of 340,000 active; activity (Tm shift, normalised), % at 9.99 µM; recombinant FGF22 thermal shift, SYPRO orange fluorescence; percent of sucrose octasulfate shift, DMSO zero; AID 651658; Q9HCT0;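 active = mean Tm shift, scaled 0 neutral to 100 positive control, at about 1.3% or above, every replicate too, limit read from the data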
Target sequence (Q9HCT0 whole entry, looked up): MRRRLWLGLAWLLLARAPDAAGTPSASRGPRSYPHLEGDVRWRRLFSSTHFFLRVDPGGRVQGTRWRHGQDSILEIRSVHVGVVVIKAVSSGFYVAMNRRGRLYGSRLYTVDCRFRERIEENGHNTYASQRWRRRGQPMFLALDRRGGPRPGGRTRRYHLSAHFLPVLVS
F508del corr: CFTR F508del correction in bronchial cells | CFBE cells, YFP halide quenching; stimulated with forskolin plus potentiator P3; % fluorescence drop versus neutral controls | activity (quench increase), % at 7.58 µM | 0.36% of 350,000 active | AID 720511;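 active = mean added fluorescence quench of at least 8% versus neutral control, with both replicates also reaching 8%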;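 also: cells transiently co-express mutant CFTR-F508del with the halide-sensitive YFP; corrector assay measuring rescue of mutant channel to the surface after 24 h compound exposure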
Starred values were filed as active, the others as inactive; x = not tested or not shown. Only some compounds are listed: those with a hit (about 1.7% of all), similar ones and a draw of the others.

SMILES	Vif imaging	FGF22 binding	F508del corr
C[C@]12C=CC(=O)N1CCc1c2[nH]c2ccccc12	x	0	2
CC1CCC(NC(=O)C2CCN(S(=O)(=O)c3ccc4nc5c(c(C(=O)O)c4c3)CC(C)CC5)CC2)CC1 (configuration not stated)	-3	43*	2
O=c1cnc2ccccc2n1CC1CCCCC1	0	0	8.6*
C[C@@H]1CN([C@@H](C)CO)C(=O)c2cc(C#CC3CCCC3)cnc2O[C@H]1CN(C)C(=O)C1CC1	x	0	-4
COc1ccc(-c2coc3c(C(=O)NCCN(C)C)cccc23)c(C)c1	14	0	-1
CCC(=O)N1CC2(C1)[C@H](c1ccc(-c3ccc(F)cc3)cc1)[C@@H](CO)N2C(C)=O	x	0	0
CC(=O)Nc1ccc(NC(=O)C2CCCCC2C(=O)O)cc1 (configuration not stated)	0	x	x
Cc1ccc(CN2CCN(Cc3cn(C(C)C)c4ccccc34)CC2CCO)o1 (configuration not stated)	-2	0	-1
COc1ccc(NC(=O)C(CC(=O)O)Cc2ccc(Cl)cc2)cc1 (configuration not stated)	2	0	8.9*
CCNC(=S)N/N=C/c1sc(N2CCCCC2)nc1-c1cccs1	69*	x	x
C[C@H]1CN([C@@H](C)CO)C(=O)Cc2cc(NC(=O)Nc3cccc4ccccc34)ccc2O[C@H]1CN(C)C(=O)Nc1ccccc1	x	0	-4
Cc1cccc(C)c1NC(=O)C1(N2C(=O)CC2c2ccccc2)CCCCC1 (configuration not stated)	-4	44*	4
O=C(NCCCCNC(=O)c1ccccn1)c1ccccn1	-6	43*	-4
COc1ccc(CNC(=S)Nc2cccc(OC)c2)cc1	-3	0	x
C[C@@H]1CCCCO[C@@H](CN(C)Cc2ccncc2)[C@@H](C)CN([C@@H](C)CO)C(=O)c2cc(NC(=O)Cc3ccccc3)ccc2O1	x	x	1
COc1ccc(NC(=O)C2(C)Cc3c(-c4ccc(NC(C)=O)cc4)ccnc3O2)cn1 (configuration not stated)	11	0	2
C[C@@H]1CN([C@@H](C)CO)C(=O)c2cccc(N(C)C)c2O[C@@H]1CN(C)Cc1ccc(Oc2ccccc2)cc1	x	0	0
COc1ccccc1S(=O)(=O)N1C[C@H](O)COC[C@H]2O[C@H](CC(=O)O)CC[C@@H]21	x	0	0
Cc1nn(C)cc1NC(=O)C[C@@H]1CC[C@@H]2[C@@H](COc3ccc(NC(=O)Nc4cccc(Cl)c4)cc3C(=O)N2C)O1	x	0	0
C/C(=N/NC(=O)c1ccncc1)c1ccc(NC(=O)c2ccc(Cl)cc2Cl)cc1	1	0	-1
O=C1CCC(CCc2nc3ccccc3[nH]2)(c2ccccc2)C(=O)N1 (configuration not stated)	23	1	11*
CC(C)Oc1ccc(S(=O)(=O)N2CCCCC2)cc1NC(=O)C1CCCC1	5	0	5
C[C@H](NC(=O)[C@H]1[C@H](CO)[C@H]2Cn3c(ccc(-c4ccncc4)c3=O)[C@@H]1N2C)c1ccccc1	x	0	-1
CCC(=O)N(C)C[C@@H]1Oc2cc(C#Cc3ccncc3)ccc2S(=O)(=O)N([C@@H](C)CO)C[C@H]1C	x	0	-3
Cc1c(NC(=O)COC(=O)C23CC4CC(CC(O)(C4)C2)C3)c(=O)n(-c2ccccc2)n1C	-6	44*	1
SMILES	Vif imaging	FGF22 binding	F508del corr
Cc1ccc(S(=O)(=O)NCc2ccccc2)cc1C(=O)N1CC(C)CC(C)C1 (configuration not stated)	3	0	8.3*
O=C(C[C@H]1C[C@H]2c3cc(NC(=O)Cc4ccncc4)ccc3O[C@H]2[C@H](CO)O1)NCc1cccc(F)c1	x	0	3
O=C(C(=O)N1CCC(CNS(=O)(=O)c2cccc3ccccc23)CC1)c1cccs1	x	0	-1
Fc1ccccc1CNc1cc(Cl)cc(Cl)c1	119*	x	x
COc1ccc(S(=O)(=O)Nc2ccc3c(c2)C(=O)N([C@H](C)CO)C[C@H](C)[C@H](CN(C)S(=O)(=O)c2ccc(Cl)cc2)OCCCC[C@@H](C)O3)cc1	x	0	3
C[C@@H]1CN([C@H](C)CO)C(=O)c2cccc(N(C)C)c2O[C@H]1CN(C)S(=O)(=O)c1cccs1	x	0	0
CC(/C=N/NC(=O)c1ccncc1)=C\c1ccccc1	-3	0	-1
C[C@@H]1CN([C@H](C)CO)C(=O)c2cc(NC(=O)Cn3cnnn3)ccc2O[C@H]1CN(C)S(=O)(=O)c1ccc(F)cc1	x	0	1
COc1ccc(NC(=O)CCN2C(=O)c3ccccc3C2=O)c(OC)c1	-1	0	-1
CCc1ccc(S(=O)(=O)Nc2cccc(-c3ccc4nnc(C)n4n3)c2)s1	-1	-1	-2
COc1cccc2nc3c(C(=O)NCCN(C)C)cccc3cc12	-34	0	5
O=C(c1ccccc1)c1cc2ccccc2oc1=O	-10	0	-3
CCn1c(SCC(=O)N2CCCCCC2)nc2ccccc2c1=O	3	0	-2
CC(=O)N(C)C[C@H]1Oc2cc(C#Cc3ccccc3)ccc2S(=O)(=O)N([C@@H](C)CO)C[C@H]1C	x	0	-2
COc1ccc(S(=O)(=O)N2CCN(CCOc3ccccc3Cl)CC2)cc1OC	3	0	17*
COc1ccc(NC(=O)c2cc(S(=O)(=O)N3CCCCC3)ccc2C)cc1S(=O)(=O)N1CCOCC1	1	0	-1
Cc1ccc(/C=C/C(=O)O)cc1S(=O)(=O)NCC1CCCO1 (configuration not stated)	9	x	-2
Cc1ccccc1CNCCCSc1ncccn1	-3	0	0
COc1ccc(NC(=O)C2(C)Cc3c(-c4cccc(NC(C)=O)c4)ccnc3O2)cn1 (configuration not stated)	58*	0	4
C[C@@H]1CN([C@H](C)CO)C(=O)c2cc(NS(=O)(=O)c3ccccc3)ccc2O[C@@H]1CN(C)Cc1ccc(C(=O)O)cc1	x	0	0
Fc1cc(F)cc(NC(=S)NCCCN2CCOCC2)c1	11	43*	1
Cc1ccc(S(=O)(=O)Nc2ccc3c(c2)C(=O)N([C@@H](C)CO)C[C@H](C)[C@@H](CN(C)C(=O)C2CCCCC2)OCCCC[C@@H](C)O3)cc1	x	x	3
Cc1cc(C)n(-c2ccc(C(=O)O)cc2)n1	2	x	x
CCCC(=O)Oc1ccc(N(C(=O)CCC)S(=O)(=O)c2cccs2)cc1	-2	43*	0
CCCn1c(SCC(=O)NNC(=O)c2ccc(C)cc2)nnc1C(C)C	55*	0	1
C[C@H](CO)N1C[C@H](C)[C@@H](CN(C)S(=O)(=O)c2ccc(F)cc2)Oc2ccc(NC(=O)Cc3cn(C)c4ccccc34)cc2CC1=O	x	0	1
COc1ccc(S(=O)(=O)Oc2cccc(/C=N/N=C3/NC(=O)C(CC(=O)O)S3)c2)cc1 (configuration not stated)	-3	2.6*	-1
